Among the data in PubChem BioAssay are composite z-score and z-score values, retold here.

Assay [1] is described as follows: compounds binding Alexa647 anti-His antibody – biochemical, small-molecule microarray, 635 nm fluorescence, artefact control for SMM control protein annotation, primary screen (AID 1128).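 Note: score merges feature fluorescence with signal-to-noise for each printed compound spot.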 Conditions: higher = more signal.
Assay [2] deals with Human papillomavirus type 1a E7 protein (residues 1-88). The assay can be described thus: HPV1a E7 small-molecule binders, primary screen, biochemical, small-molecule microarray, residues 1-88, 635 nm (AID 1129). As to conditions: small-molecule microarray binding, fluorescence 635 nm; higher = more signal.
Assay [3] addresses Focal adhesion kinase 1 (Homo sapiens) (UniProt Q05397). The assay can be described thus: PTK2 protein binding on printed compound slides – biochemical, small-molecule microarray, 635/667 nm fluorescence, BSA, DTT, primary screen (AID 1130).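 Note: composite of spot emission at 667 nm and signal to noise over triplicate slides.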 Conditions: 635 nm fluorescence, higher = more signal.
Assay [4] relates to Fibrinogen (Alexa647-labelled). In words: Alexa647-fibrinogen binding to printed small molecules – biochemical, small-molecule microarray, 635/667 nm fluorescence, artefact control for SMM control-protein annotation, profiling panel (AID 1131).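 Note: z-score merges 667 nm fluorescence with per-spot signal-to-noise over triplicate slides.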 As to conditions: fibrinogen-A647 binding fluorescence, higher = more signal.
Assay [5] has as its target Follistatin (Homo sapiens) (UniProt P19883). In words: FST protein binding to printed compounds – biochemical, small-molecule microarray, 635/667 nm fluorescence, primary screen (AID 1132). As to conditions: 635 nm fluorescence, higher = more signal.
Assay [6] concerns the target Fibroblast growth factor 2 (Homo sapiens) (UniProt P09038). In words: basic fibroblast growth factor binding to printed compounds – biochemical, small-molecule microarray, 635/667 nm fluorescence, primary screen (AID 1133). As to conditions: FGF2, fluorescence 635/667, higher = more signal.
Assay [7] can be described thus: JC-1 mitochondrial potential readout, lung cancer cells – cell-based, A549, JC-1 fluorescence, basal, 24 h, 100 nL, profiling panel (AID 1138).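 Note: A549 lung adenocarcinoma cells under basal conditions with no added stimulus; test concentration not given here.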 As to conditions: higher = more signal.
The test system of assay [8] is Lefty1. In words: Lefty1 protein binding to printed compounds – biochemical, small-molecule microarray, 635/667 nm fluorescence, primary screen (AID 1139). As to conditions: fluorescence 635/667, higher = more signal.
The test system of assay [9] is wheat germ agglutinin (Triticum aestivum), Alexa647-labelled. In words: Alexa647-WGA lectin binding to printed small molecules – biochemical, small-molecule microarray, 635/667 nm fluorescence, artefact control for SMM control-protein annotation, profiling panel (AID 1140).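 Note: score merges 667 nm feature emission with signal to noise over triplicate slides.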 As to conditions: WGA-A647 binding, 635 nm fluorescence, higher = more signal.
Assay [10] addresses Luciferin 4-monooxygenase (Photinus pyralis) (UniProt P08659). The assay can be described thus: inhibition of purified Photinus pyralis luciferase – biochemical, luminescence, purified enzyme, 2006 set, primary screen (AID 1141).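 Note: cell-free assay with purified firefly luciferase at 100 ng per well in PBS; test concentration not given here.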 Conditions: purified firefly luciferase, SteadyGlo luminescence, 30 min; higher = more signal, called active from +8 up or from −8 down.
Assay [11] relates to Wnt5a (protein binding on small-molecule microarray). The assay can be described thus: small molecules binding Wnt5a protein – biophysical, small-molecule microarray, 635/667 nm fluorescence, primary screen (AID 1142).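 Note: fluorescence read at 667 nm with signal to noise per printed feature.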 As to conditions: 635 nm fluorescence, higher = more signal.
Assay [12] can be described thus: ATP-based viability of Huh7 replicon cells – cell-based, CellTiter-Glo luminescence, basal, 48 h, cytotoxicity control for HCV replication inhibitor project, primary screen (AID 1143).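 Note: Huh7 hepatoma cells carrying a hepatitis C replication reporter with no stimulus; test concentration not given here.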 Conditions: higher = more signal, called active from +8 up or from −8 down. In general terms: Replicon systems follow genome replication, usually without infectious particles.
A short description of assay [13]: Pseudomonas biofilm growth suppression – PAO1 strain, BacTiter-Glo luminescence, LB-PBS, primary screen (AID 1144). As to conditions: P. aeruginosa PAO1 biofilm, 12 h, higher = more signal.
Assay [14] can be described thus: basal CRE-LacZ reporter activity in PC12 – cell-based, unstimulated, primary screen (AID 1145). As to conditions: no forskolin, luminescence, 4.5 h, higher = more signal, called active from +8 up or from −8 down.
A short description of assay [15]: forskolin-driven CRE-LacZ activity in PC12 – cell-based, CRE-LacZ reporter, forskolin-stimulated, primary screen (AID 1146).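 Note: PC12 cells with 6xCRE LacZ reporter stimulated by forskolin 10 µM; beta-galactosidase reporter signal reflecting CREB driven transcription.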 As to conditions: luminescence, 4.5 h, higher = more signal, called active from +8 up or from −8 down.
The target in assay [16] is Streptavidin (Streptomyces avidinii) (UniProt P22629). In words: compounds binding control protein streptavidin – biophysical, small-molecule microarray, 635/667 nm fluorescence, artefact control for SMM compound annotation, primary screen (AID 1147).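 Note: signal reflects streptavidin binding to arrayed compounds as a control protein.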 As to conditions: higher = more signal.
Assay [17] in a line: probe aInhba binding on compound microarray – biochemical, small-molecule microarray, 635/667 nm fluorescence, primary screen (AID 1148).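 Note: score merges 667nm spot fluorescence with signal-to-noise for antibody binding to printed compounds.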 Conditions: higher = more signal.
For assay [18], the target named is Torsin-1A (Homo sapiens) (UniProt O14656). In words: TOR1A wild-type binding on microarray – cell lysate, small-molecule microarray, lysate, 635/667 nm, primary screen (AID 1149). Conditions: COS7 hTOR1A-WT lysate, 635 nm fluorescence, higher = more signal.
For assay [19] the target is unchanged. In words: torsin A mutant lysate binding on microarrays – cell lysate, small-molecule microarray, COS7 lysate, 635/667 nm fluorescence, primary screen (AID 1150).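 Note: score pools 667 nm emission and signal to noise measuring lysate protein binding.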 Conditions: COS7 hTOR1A mutant lysate, 635 nm fluorescence, higher = more signal.
Assay [20] concerns Sonic hedgehog protein (Shh). In words: Sonic hedgehog microarray binding compounds – biochemical, small-molecule microarray, 635/667 nm fluorescence, primary screen (AID 1151).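 Note: Shh protein binding to compounds spotted on small-molecule microarray slides; score combines spot fluorescence intensity with signal-to-noise across triplicate slides.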 As to conditions: 635 nm fluorescence, higher = more signal.

Activity calls are given as the source filed them. Unless noted, the rule behind the calls is not given here.

Chain of Fibroblast growth factor 2 (Homo sapiens) (P09038 whole entry, looked up): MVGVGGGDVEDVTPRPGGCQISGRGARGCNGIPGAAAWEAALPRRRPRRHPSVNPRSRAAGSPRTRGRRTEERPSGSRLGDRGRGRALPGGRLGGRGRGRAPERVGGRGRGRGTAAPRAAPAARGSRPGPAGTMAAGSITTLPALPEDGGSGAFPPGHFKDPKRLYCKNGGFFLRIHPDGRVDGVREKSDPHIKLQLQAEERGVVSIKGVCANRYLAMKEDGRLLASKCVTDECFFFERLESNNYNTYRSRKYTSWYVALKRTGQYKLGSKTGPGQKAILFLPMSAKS
Chain of Torsin-1A (Homo sapiens) (O14656 whole entry, looked up): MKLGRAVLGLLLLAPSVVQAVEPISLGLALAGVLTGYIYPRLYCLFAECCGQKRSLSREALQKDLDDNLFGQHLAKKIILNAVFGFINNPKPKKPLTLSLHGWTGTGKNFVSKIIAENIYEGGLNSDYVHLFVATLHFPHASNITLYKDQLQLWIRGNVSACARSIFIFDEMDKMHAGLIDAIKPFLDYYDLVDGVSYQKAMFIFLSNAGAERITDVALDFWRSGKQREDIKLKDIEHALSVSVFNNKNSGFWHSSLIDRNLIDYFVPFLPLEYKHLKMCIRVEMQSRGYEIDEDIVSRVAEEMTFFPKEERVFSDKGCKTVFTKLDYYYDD
Chain of Focal adhesion kinase 1 (Homo sapiens) (Q05397 whole entry, looked up): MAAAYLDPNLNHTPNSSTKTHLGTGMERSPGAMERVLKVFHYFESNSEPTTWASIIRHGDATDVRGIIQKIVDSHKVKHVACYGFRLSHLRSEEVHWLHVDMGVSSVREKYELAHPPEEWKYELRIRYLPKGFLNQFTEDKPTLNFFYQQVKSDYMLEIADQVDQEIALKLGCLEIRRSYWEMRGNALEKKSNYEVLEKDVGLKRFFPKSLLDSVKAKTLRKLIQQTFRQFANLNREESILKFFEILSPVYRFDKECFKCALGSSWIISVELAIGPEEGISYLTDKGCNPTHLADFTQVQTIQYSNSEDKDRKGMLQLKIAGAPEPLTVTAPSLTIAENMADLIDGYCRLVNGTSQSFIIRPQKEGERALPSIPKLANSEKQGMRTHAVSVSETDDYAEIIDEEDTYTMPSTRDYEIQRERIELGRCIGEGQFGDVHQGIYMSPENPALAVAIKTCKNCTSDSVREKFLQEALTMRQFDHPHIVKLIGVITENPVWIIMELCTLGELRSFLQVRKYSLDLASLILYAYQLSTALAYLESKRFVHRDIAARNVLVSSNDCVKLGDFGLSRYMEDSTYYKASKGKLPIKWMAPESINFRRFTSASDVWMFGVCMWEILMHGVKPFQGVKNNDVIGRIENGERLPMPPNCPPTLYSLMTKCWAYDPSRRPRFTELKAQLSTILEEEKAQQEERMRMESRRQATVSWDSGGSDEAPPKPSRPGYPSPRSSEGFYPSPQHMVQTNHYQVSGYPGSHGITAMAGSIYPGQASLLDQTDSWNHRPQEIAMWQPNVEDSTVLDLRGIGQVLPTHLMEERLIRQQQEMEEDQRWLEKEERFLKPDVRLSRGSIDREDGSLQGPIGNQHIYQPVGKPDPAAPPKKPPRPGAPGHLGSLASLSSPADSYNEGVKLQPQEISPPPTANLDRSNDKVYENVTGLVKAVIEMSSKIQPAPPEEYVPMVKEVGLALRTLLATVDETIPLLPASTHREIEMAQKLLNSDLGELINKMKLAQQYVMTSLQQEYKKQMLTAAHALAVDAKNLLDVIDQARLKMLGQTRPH
Chain of Follistatin (Homo sapiens) (P19883 whole entry, looked up): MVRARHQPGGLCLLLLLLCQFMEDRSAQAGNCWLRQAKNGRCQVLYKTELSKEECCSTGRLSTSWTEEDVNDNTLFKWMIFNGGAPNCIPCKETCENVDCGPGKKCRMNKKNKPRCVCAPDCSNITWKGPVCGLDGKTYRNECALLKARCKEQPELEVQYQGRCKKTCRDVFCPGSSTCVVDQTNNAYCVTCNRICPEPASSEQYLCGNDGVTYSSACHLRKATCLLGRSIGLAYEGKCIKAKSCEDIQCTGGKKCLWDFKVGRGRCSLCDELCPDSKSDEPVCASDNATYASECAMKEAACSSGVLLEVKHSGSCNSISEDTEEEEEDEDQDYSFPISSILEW
Chain of Luciferin 4-monooxygenase (Photinus pyralis) (P08659 whole entry, looked up): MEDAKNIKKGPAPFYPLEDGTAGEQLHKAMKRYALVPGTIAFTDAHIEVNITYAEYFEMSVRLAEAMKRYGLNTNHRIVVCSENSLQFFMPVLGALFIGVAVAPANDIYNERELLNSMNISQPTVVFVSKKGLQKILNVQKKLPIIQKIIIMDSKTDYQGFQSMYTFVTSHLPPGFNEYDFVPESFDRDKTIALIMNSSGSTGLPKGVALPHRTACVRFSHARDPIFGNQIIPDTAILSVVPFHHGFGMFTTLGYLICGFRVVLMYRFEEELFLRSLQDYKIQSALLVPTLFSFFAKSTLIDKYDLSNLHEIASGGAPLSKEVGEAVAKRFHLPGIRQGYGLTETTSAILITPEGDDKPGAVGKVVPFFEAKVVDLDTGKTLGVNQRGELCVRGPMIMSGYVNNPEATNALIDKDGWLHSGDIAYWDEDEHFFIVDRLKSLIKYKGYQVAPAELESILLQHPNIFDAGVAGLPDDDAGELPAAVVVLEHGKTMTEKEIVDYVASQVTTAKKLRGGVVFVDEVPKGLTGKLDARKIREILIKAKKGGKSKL
Chain of Streptavidin (Streptomyces avidinii) (P22629 whole entry, looked up): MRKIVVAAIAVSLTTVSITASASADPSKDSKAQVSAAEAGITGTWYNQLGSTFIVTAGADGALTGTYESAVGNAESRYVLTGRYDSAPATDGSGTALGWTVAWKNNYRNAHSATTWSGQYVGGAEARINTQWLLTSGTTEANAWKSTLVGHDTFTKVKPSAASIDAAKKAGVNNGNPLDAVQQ

On to `COC(=O)C(CC#Cc1ccc2c(c1)[C@]1(C(=O)N2)[C@H](C(N)=O)[C@H]2C(=O)O[C@H](c3ccccc3)[C@H](c3ccccc3)N2[C@@H]1c1ccccc1OCCO)C(=O)OC`, for which the composite z-score in [1] stood at 1.25; in assay [2] it was 1.22; in assay [3], 0.474; in assay [4], 0.591; in assay [5] it was 0.917; in assay [6], 0.535. For the same compound, the composite z-score was 0.607 in assay [8]; 0.775 in [9]; 0.151 in assay [11]; -0.0001 in assay [16]; -0.152 in [17]; 0.544 in assay [18]. Also, the values for the composite z-score in assay [19] and in [20] were 1.48 and 1.07, respectively. In addition, the z-score in assay [7] was -1.05; in assay [10], -0.638 (inactive); in assay [12], -6.25 (inactive); in assay [13] it was -0.451 (inactive); in [14], 0.362 (inactive); in assay [15], -0.955 (inactive).
On to `COc1c(C)cc(-c2cc3c(c(CCc4ccccc4)n2)[Si](C(C)C)(C(C)C)O[C@H]3c2ccccc2)cc1C`, for which the composite z-score in [1] is -0.439; in assay [2], -0.425; in assay [3], -0.191; in assay [4], -0.543; in assay [5], 0.029; in [6], -0.278. For the same compound, the composite z-score in assay [8] is 0.268; in assay [9], 0.183; in [11], -0.169; in assay [16] it was -0.0663; in assay [17], -0.128; in [18], -1.11. Further, the composite z-score is -0.554 in assay [19] and -0.11 in assay [20]. Moreover, the z-score is 0.386 in [7]; -0.183 (inactive) in [10]; -2.84 (inactive) in [12]; -0.0716 (inactive) in assay [13]; -0.272 (inactive) in assay [14]; 0.412 (inactive) in assay [15].
`O=C1NC(=O)C2C1C=CC(C(O)C(O)CO)N2Nc1ccccn1` (stereo not given): the composite z-score was 0.37 in assay [1]; 0.434 in assay [2]; -0.201 in assay [3]; 0.485 in assay [4]; 0.176 in assay [5]; -0.0885 in assay [6]. Moreover, the composite z-score in [8] was 0.0364; in assay [9] it was 0.333; in assay [11], 0.146; in assay [16], 0.0832; in [17] it was -0.168; in assay [18] it was 0.435. The composite z-score in assay [19] worked out at 0.344; in assay [20] it was 0.199. Further, the z-score is 0.767 in assay [7]; -1.41 (inactive) in assay [10]; 0.165 (inactive) in assay [12]; -0.893 (inactive) in assay [13]; 0.0603 (inactive) in assay [14]; 0.0702 (inactive) in assay [15].
For the compound `C=CCNC(=O)[C@H]1[C@@H]2C(=O)O[C@@H](c3ccccc3)[C@@H](c3ccccc3)N2[C@@H](c2ccc(O)cc2)[C@]12C(=O)Nc1ccccc12`, the composite z-score in assay [1] was 0.809; in assay [2], 0.642; in [3] it was -0.176; in assay [4] it was 0.13; in assay [5], 0.719; in [6] it was 0.757. The composite z-score in [8] is -0.319; in [9], -0.496; in assay [11], -0.124; in assay [16] it was -0.642; in assay [17] it was -0.128; in [18], 0.64. The composite z-score was found to be 0.778 in [19] and 0.279 in assay [20]. Further, the z-score is 0.914 in [7]; -1.57 (inactive) in [10]; -0.792 (inactive) in [12]; -0.683 (inactive) in assay [13]; -0.195 (inactive) in assay [14]; -0.0955 (inactive) in assay [15].
As to `COCCOC(=O)N1C(=O)[C@@]2(c3cc(C#CCCO)ccc31)[C@H](c1ccc(O)cc1)N1[C@H](c3ccccc3)[C@H](c3ccccc3)OC(=O)[C@H]1[C@@H]2C(=O)NC[C@H](O)c1ccccc1`, the composite z-score in [1] was 2.05; in [2], 1.2; in [3], 0.553; in assay [4], 0.0868; in assay [5] it was 1.17; in [6], 0.767. Besides, the composite z-score was 0.958 in assay [8]; -0.333 in assay [9]; 0.0153 in [11]; -0.331 in assay [16]; 0.0101 in assay [17]; 0.127 in assay [18]. The figures for the composite z-score in assay [19] and in assay [20] were -0.0807 and 1.03, respectively. For the same compound, the z-score was -0.703 in [7]; -1.52 (inactive) in assay [10]; -1.64 (inactive) in [12]; -0.718 (inactive) in assay [13]; 0.0776 (inactive) in assay [14]; -0.583 (inactive) in [15].
